Hits are enriched below; roughly 3.9% of the tested compounds scored in any of these assays.
HSF1 inh = HSF1 inhibitors in luciferase reporter cells, primary screen, cell-based, NIH3T3, luminescence. 300,000 tested, 0.77% active. NIH3T3-HGL HSE-luciferase, MG132-induced, luminescence 8 h; stronger effect = lower value. activity change, negative = inhibition, % at 7.5 µM (by protocol);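 active = more than half of replicate wells show activity change below -50%, luminescence cut by over half; inconclusive = some wells, but at most half, below -50%; inactive = no replicate well below -50%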;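 note: luciferase reports HSF-1 transcriptional activity via heat shock element; 0% = median of DMSO wells and -100% = zero luminescence signal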
Wnt bcat act = Wnt/beta-catenin pathway activators, primary screen, cell-based, plate reader, single point. Wnt/beta-catenin reporter cell assay, activator. activation, % at 9.35 µM. 300,000 tested, 1.2% active. AID 743398, 2014; in the data active = activation above about 30%, passing the limit was not always enough; inconclusive = no clear call, values can overlap the other calls;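 note: 0% = neutral control wells and 100% = positive control wells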
esBAF inh = Bmi1 luciferase reporter increase in mESCs, primary screen, esBAF inhibitor project, mouse ES cells, Bmi1 luciferase knock-in, single point; reporter increase, % at 12.5 µM; AID 602393, 2012; 350,000 tested, 2% active; 24 h; 100% = twice the neutral-well signal; in the data active = activation above about 40%; inconclusive = no clear call, values can overlap the other calls;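 note: 0% = median of the plate's neutral control wells and 100% = double that signal; a rise in the Bmi1 reporter signal indicates esBAF inhibition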
HSF-1 act = HSF-1 activators, primary screen, NIH3T3-HGL cells, MG132 stress, luminescence, single point; NIH3T3-HGL HSF-1 luciferase reporter, 8 h; 100% = twice DMSO control signal; activation, % at 9 µM; 300,000 tested, 1.7% active;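 active = mean replicate activation of at least 50% with a set share of replicates each reaching 50%; inconclusive = only one of those two conditions met; inactive = mean below 50% and too few replicates reaching it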;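 note: 0% = median of the neutral control wells and 100% = twice that signal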
MITF TRPM1 HTS = activators of MITF-driven TRPM1 promoter reporter, primary screen, cell-based, SK-MEL-5, luciferase, single point; SK-MEL-5 TRPM1-promoter luciferase, 24 h; % of positive control, neutral wells = 0; activation, % at 12.5 µM; 300,000 tested, 0.75% active; AID 588334, 2011;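 active = mean activation of at least 80% with every replicate also reaching 80%; inconclusive = mean reaches 80% but some replicate falls short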;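 note: 0% = neutral control wells and 100% = parthenolide positive control wells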
Active calls of the source: *.

What do the screens show for `CCc1ccc(C(=O)N/N=C(\C)c2cccnc2)s1`?
HSF1 inh: -1; Wnt bcat act: 11; esBAF inh: 43*; HSF-1 act: 14; MITF TRPM1 HTS: 109*

What do the screens show for `Cc1cc(NC(=O)c2cc3cccc([N+](=O)[O-])c3[nH]2)ccc1F`?
HSF1 inh: 22; Wnt bcat act: 41*; esBAF inh: 84*; HSF-1 act: inconclusive; MITF TRPM1 HTS: 53

Results for CSc1sc(C(=O)NCC2CC2)cc1S(=O)(=O)C(C)C ?
HSF1 inh: 10; Wnt bcat act: 4; esBAF inh: 7; HSF-1 act: 2; MITF TRPM1 HTS: -3

Results for COc1ccc(S(=O)(=O)N(C)C[C@@H]2OCCCC[C@H](C)Oc3ccc(NC(=O)Nc4cccc5ccccc45)cc3C(=O)N([C@H](C)CO)C[C@H]2C)cc1 ?
esBAF inh: 1

What do the screens show for `O=C(NOCc1ccccc1)c1ccccc1`?
HSF1 inh: 13; Wnt bcat act: 32*; esBAF inh: -18; HSF-1 act: -1; MITF TRPM1 HTS: 34

What do the screens show for `COc1ccc(C(=O)/C=C/c2ccc(O)cc2)cc1`?
HSF1 inh: 15; Wnt bcat act: 0; esBAF inh: 11; HSF-1 act: 33; MITF TRPM1 HTS: 38

Results for COCC#Cc1ccc2c(c1)O[C@H](CN(C)C(=O)C1CCC1)[C@@H](C)CN([C@@H](C)CO)S2(=O)=O ?
esBAF inh: 5

How did O=C(COC(=O)c1cccc(S(=O)(=O)N2CCOCC2)c1)Nc1nc(-c2ccccc2Cl)cs1 do in these assays?
HSF1 inh: 5; esBAF inh: 52*; HSF-1 act: 20

How did COCC(=O)NC[C@H]1[C@@H](c2ccc(C3=CCCC3)cc2)[C@H](CO)N1C(C)=O do in these assays?
esBAF inh: 4

Results for CCOC(=O)C1CCN(C(=O)c2cc3c(ccc4ccccc43)o2)CC1 ?
HSF1 inh: 52; Wnt bcat act: 42*; esBAF inh: 71*; HSF-1 act: 77*; MITF TRPM1 HTS: 96*

How did O=C(Cn1ccsc1=NC(=O)C(F)(F)F)c1ccccc1 do in these assays?
HSF1 inh: 9; esBAF inh: 49*; HSF-1 act: 3; MITF TRPM1 HTS: 79

Results for Cn1cnc(C(=O)NC2CCN(C(=O)OC(C)(C)C)CC2)c1C(=O)NC1CCN(C(=O)OC(C)(C)C)CC1 ?
Wnt bcat act: 1; MITF TRPM1 HTS: 12

Results for Cc1ccc(S(=O)(=O)N[C@H]2CC[C@H](CC(=O)NCc3ccncn3)O[C@@H]2CO)cc1 ?
esBAF inh: -1

How did CCCCOc1ncnc2c1[nH]c1ccc(C)cc12 do in these assays?
HSF1 inh: 15; Wnt bcat act: 43*; HSF-1 act: 41

How did C[C@@H]1CCCCO[C@@H](CN(C)C(=O)Cc2ccccc2)[C@@H](C)CN([C@@H](C)CO)C(=O)c2cc(NC(=O)CCCN(C)C)ccc2O1 do in these assays?
esBAF inh: 0

What do the screens show for `Cc1ccc(NC(=O)Cc2ccc(-n3cccc3)cc2)c(C)c1`?
HSF1 inh: -53*; Wnt bcat act: 0; HSF-1 act: -64; MITF TRPM1 HTS: 0

Results for CC1(C)CC(=O)C(N=Nc2ccc(Br)cc2)=C(O)C1 ?
HSF1 inh: 2; Wnt bcat act: 70*; HSF-1 act: 14

Results for O=C(Nc1cccnc1Cl)c1cc2ccccc2o1 ?
HSF1 inh: 29; Wnt bcat act: 49*; esBAF inh: 19; HSF-1 act: 40; MITF TRPM1 HTS: 71

How did Cc1ccc(-c2cc(N)n3nc(-c4ccc(C)cc4)cc3n2)cc1 do in these assays?
HSF1 inh: 3; Wnt bcat act: -2; esBAF inh: -1; HSF-1 act: 18; MITF TRPM1 HTS: 12

What do the screens show for `O=C(c1ccccc1)c1ccc2cc(O)ccc2c1`?
HSF1 inh: 21; Wnt bcat act: 20; esBAF inh: 55*; HSF-1 act: 27; MITF TRPM1 HTS: 47

What do the screens show for `Cc1cc(Cl)ccc1OCCCC(=O)N1CCOCC1`?
HSF1 inh: -65*; Wnt bcat act: inconclusive; esBAF inh: 59*; HSF-1 act: -74

What do the screens show for `COC(=O)c1cc2c(ccn2-c2ccc(F)cc2)n1Cc1ccc(OC)cc1`?
HSF1 inh: 19; HSF-1 act: 48; MITF TRPM1 HTS: 10

Results for Cc1ccccc1-n1nc(CSc2nc3ccccc3[nH]2)c(-c2ccccc2)c1N ?
HSF1 inh: 23; Wnt bcat act: 0; HSF-1 act: 60*; MITF TRPM1 HTS: -12

How did CC(C)NC(=O)Nc1ccc2c(c1)C(=O)N([C@H](C)CO)C[C@@H](C)[C@H](CN(C)S(C)(=O)=O)OCCCC[C@H](C)O2 do in these assays?
esBAF inh: 0

How did [O-]/[N+](=C\C=C\c1ccccc1)c1ccccc1 do in these assays?
HSF1 inh: 24; Wnt bcat act: 29; esBAF inh: 34; HSF-1 act: 62*; MITF TRPM1 HTS: 94*

How did CC(C)CNC(=O)c1coc(=O)c(Br)c1 do in these assays?
HSF1 inh: 10; esBAF inh: -9; HSF-1 act: 18

What do the screens show for `Clc1cccc(-c2cc3nc(NCCOc4ccccc4)ccn3n2)c1`?
Wnt bcat act: 11; esBAF inh: 57*

How did COc1ccc(/C=N/NC(=O)C(N)=O)c(OC)c1OC do in these assays?
HSF1 inh: 0; Wnt bcat act: -1; HSF-1 act: 7; MITF TRPM1 HTS: -1

What do the screens show for `C[C@@H]1CCCCO[C@@H](CN(C)S(=O)(=O)c2ccccc2)[C@H](C)CN([C@H](C)CO)C(=O)c2cc(NC(=O)NC3CCCCC3)ccc2O1`?
esBAF inh: 7

What do the screens show for `S=C1SCN(Cc2cccnc2)CN1Cc1cccnc1`?
HSF1 inh: -86*; Wnt bcat act: -3; HSF-1 act: -90

What do the screens show for `COC(=O)c1sccc1NC(=O)Nc1cc(C)cc(C)c1`?
Wnt bcat act: 0; esBAF inh: 80*; MITF TRPM1 HTS: 42

What do the screens show for `O=C(Nc1ccc(Cl)c(NC(=O)c2cccs2)c1)c1ccco1`?
HSF1 inh: -11; Wnt bcat act: 2; esBAF inh: -1; HSF-1 act: 1

How did COC(=O)C[C@H]1C[C@H]2c3cc(NS(=O)(=O)c4ccc(OC)cc4)ccc3O[C@H]2[C@@H](CO)O1 do in these assays?
esBAF inh: 3

How did Cc1c(/C=C/C(=O)c2ccccc2O)cnn1C do in these assays?
HSF1 inh: 19; Wnt bcat act: -2; esBAF inh: 51*; HSF-1 act: 31; MITF TRPM1 HTS: inconclusive

How did C[C@H](CO)N1C[C@H](C)[C@H](CN(C)S(C)(=O)=O)Oc2cc(C#Cc3ccc(F)cc3)ccc2S1(=O)=O do in these assays?
esBAF inh: 3

Results for COCC(=O)NC[C@H]1[C@H](c2ccc(C3=CCCC3)cc2)[C@@H](CO)N1C(C)=O ?
esBAF inh: -2

Compound activity from PubChem.
